Results reported in PubChem BioAssay AID1159580 (chemical genetic matrix, 2015).
The whole screen tested about 5,500 compounds, of which about 2,000 (36%) were called active. Inconclusive results (about 18%) are left out. This is one part of the list. Unmarked numbers belong to inactive results. Rule as the data show it: active = normalized growth mostly below about 0.91 (no sharp cut-off); inconclusive = no clear call, values can overlap the other calls; inactive = mostly above about 0.92.

Test: chemical genetic growth profiling, strain panel (AID 1159580);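 also: tested at 20 µM; growth read once vehicle control cultures reached saturation at 30 °C; 1 = growth at the plate median or of vehicle wells; lower values mean less growth of the strain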
Settings: growth OD

`CCCCC/C=C\C/C=C\C/C=C\C/C=C\CCCC(=O)O` gave a normalized growth (S. cerevisiae deletion strains, locus YJR043C, strain POL32, hits give low values) of 0.975, a normalized growth (S. cerevisiae deletion strains, locus YJR075W, strain HOC1, hits give low values) of 0.968 and a normalized growth (S. cerevisiae deletion strains, locus YKL009W, strain mrt4, hits give low values) of 0.982. For the same compound, the normalized growth (S. cerevisiae deletion strains, locus YKL068W, hits give low values) was 0.973, the normalized growth (S. cerevisiae deletion strains, locus YKL085W, strain MDH1 (second series), hits give low values) was 0.958 and the normalized growth (S. cerevisiae deletion strains, locus YKL085W, strain MDH1, hits give low values) was 0.958. For the same compound, the normalized growth (S. cerevisiae deletion strains, locus YKL160W, strain elf1, hits give low values) was 0.98, the normalized growth (S. cerevisiae deletion strains, locus YKL190W, strain CNB1, hits give low values) was 0.987 and the normalized growth (S. cerevisiae deletion strains, locus YKR001C, strain vps1, hits give low values) was 0.857 (active). The normalized growth (S. cerevisiae deletion strains, locus YKR026C, strain gcn3, hits give low values) was 0.944, the normalized growth (S. cerevisiae deletion strains, locus YKR091W, strain srl3, hits give low values) was 0.967 and the normalized growth (S. cerevisiae deletion strains, locus YLL001W, strain dnm1, hits give low values) was 0.96. For the same compound, the normalized growth (S. cerevisiae deletion strains, locus YLL026W, hits give low values) was 0.976, the normalized growth (S. cerevisiae deletion strains, locus YLL041C, strain sdh2, hits give low values) was 0.975 and the normalized growth (S. cerevisiae deletion strains, locus YLR027C, strain aat2, hits give low values) was 0.978. It also gave a normalized growth (S. cerevisiae deletion strains, locus YLR039C, strain RIC1, hits give low values) of 0.686, a normalized growth (S. cerevisiae deletion strains, locus YLR058C, strain SHM2, hits give low values) of 0.972 and a normalized growth (S. cerevisiae deletion strains, locus YLR102C, strain apc9, hits give low values) of 0.971. The normalized growth (S. cerevisiae deletion strains, locus YLR221C, strain rsa3, hits give low values) was 0.972, the normalized growth (S. cerevisiae deletion strains, locus YLR258W, strain gsy2, hits give low values) was 0.966 and the normalized growth (S. cerevisiae deletion strains, locus YLR262C, strain YPT6 (second series), hits give low values) was 0.856 (active). The normalized growth (S. cerevisiae deletion strains, locus YLR262C, strain YPT6, hits give low values) was 0.719, the normalized growth (S. cerevisiae deletion strains, locus YLR268W, strain sec22, hits give low values) was 1.01 and the normalized growth (S. cerevisiae deletion strains, locus YLR320W, strain mms22, hits give low values) was 0.884. The normalized growth (S. cerevisiae deletion strains, locus YLR330W, strain CHS5, hits give low values) was 0.984, the normalized growth (S. cerevisiae deletion strains, locus YLR342W, strain FKS1 (second series), hits give low values) was 0.942 and the normalized growth (S. cerevisiae deletion strains, locus YLR342W, strain FKS1, hits give low values) was 0.969. The normalized growth (S. cerevisiae deletion strains, locus YLR357W, strain rsc2, hits give low values) was 0.935, the normalized growth (S. cerevisiae deletion strains, locus YLR370C, strain arc18, hits give low values) was 0.964 and the normalized growth (S. cerevisiae deletion strains, locus YLR371W, strain rom2, hits give low values) was 0.975. It also gave a normalized growth (S. cerevisiae deletion strains, locus YLR384C, strain iki3, hits give low values) of 0.982, a normalized growth (S. cerevisiae deletion strains, locus YLR418C, strain cdc73, hits give low values) of 0.953 and a normalized growth (S. cerevisiae deletion strains, locus YML016C, strain PPZ1, hits give low values) of 1. For the same compound, the normalized growth (S. cerevisiae deletion strains, locus YML032C, strain rad52, hits give low values) was 0.967, the normalized growth (S. cerevisiae deletion strains, locus YML120C, strain ndi1, hits give low values) was 0.986 and the normalized growth (S. cerevisiae deletion strains, locus YML124C, strain tub3, hits give low values) was 0.983. The normalized growth (S. cerevisiae deletion strains, locus YMR058W, strain fet3, hits give low values) was 0.919, the normalized growth (S. cerevisiae deletion strains, locus YMR078C, strain ctf18, hits give low values) was 0.964 and the normalized growth (S. cerevisiae deletion strains, locus YMR125W, strain sto1, hits give low values) was 0.977. It also gave a normalized growth (S. cerevisiae deletion strains, locus YMR129W, hits give low values) of 0.977, a normalized growth (S. cerevisiae deletion strains, locus YMR205C, strain PFK2, hits give low values) of 0.919 and a normalized growth (S. cerevisiae deletion strains, locus YMR223W, strain ubp8, hits give low values) of 0.953. For the same compound, the normalized growth (S. cerevisiae deletion strains, locus YMR231W, strain pep5, hits give low values) was 0.974, the normalized growth (S. cerevisiae deletion strains, locus YMR263W, strain SAP30, hits give low values) was 1 and the normalized growth (S. cerevisiae deletion strains, locus YMR307W, strain GAS1, hits give low values) was 0.966. The normalized growth (S. cerevisiae deletion strains, locus YNL067W, strain RPL9B, hits give low values) was 0.987, the normalized growth (S. cerevisiae deletion strains, locus YNL071W, strain lat1, hits give low values) was 0.857 (active) and the normalized growth (S. cerevisiae deletion strains, locus YNL128W, strain TEP1, hits give low values) was 0.995. It also gave a normalized growth (S. cerevisiae deletion strains, locus YNL153C, strain GIM3, hits give low values) of 1, a normalized growth (S. cerevisiae deletion strains, locus YNL209W, strain ssb2, hits give low values) of 0.983 and a normalized growth (S. cerevisiae deletion strains, locus YNL233W, strain BNI4, hits give low values) of 0.981. For the same compound, the normalized growth (S. cerevisiae deletion strains, locus YNL248C, strain rpa49, hits give low values) was 0.972, the normalized growth (S. cerevisiae deletion strains, locus YNL250W, strain rad50, hits give low values) was 0.924 and the normalized growth (S. cerevisiae deletion strains, locus YNL271C, strain bni1, hits give low values) was 0.973. The normalized growth (S. cerevisiae deletion strains, locus YNL298W, strain CLA4, hits give low values) was 0.956, the normalized growth (S. cerevisiae deletion strains, locus YNL307C, strain MCK1, hits give low values) was 0.733 (active) and the normalized growth (S. cerevisiae deletion strains, locus YNL322C, strain KRE1 (second series), hits give low values) was 0.996. The normalized growth (S. cerevisiae deletion strains, locus YNL322C, strain KRE1, hits give low values) was 0.986, the normalized growth (S. cerevisiae deletion strains, locus YNR049C, strain mso1, hits give low values) was 0.971 and the normalized growth (S. cerevisiae deletion strains, locus YNR052C, strain pop2, hits give low values) was 0.977. It also gave a normalized growth (S. cerevisiae deletion strains, locus YOL006C, strain TOP1, hits give low values) of 0.836, a normalized growth (S. cerevisiae deletion strains, locus YOL012C, strain htz1) of 0.8 and a normalized growth (S. cerevisiae deletion strains, locus YOL147C, strain pex11, hits give low values) of 0.987. It also gave a normalized growth (S. cerevisiae deletion strains, locus YOR001W, strain rrp6, hits give low values) of 0.971, a normalized growth (S. cerevisiae deletion strains, locus YOR061W, strain CKA2, hits give low values) of 0.986 and a normalized growth (S. cerevisiae deletion strains, locus YOR069W, strain VPS5, hits give low values) of 0.99. It also gave a normalized growth (S. cerevisiae deletion strains, locus YOR070C, strain gyp1, hits give low values) of 0.98, a normalized growth (S. cerevisiae deletion strains, locus YOR080W, strain dia2, hits give low values) of 0.97 and a normalized growth (S. cerevisiae deletion strains, locus YOR083W, strain WHI5, hits give low values) of 0.996. It also gave a normalized growth (S. cerevisiae deletion strains, locus YOR106W, strain vam3, hits give low values) of 0.978, a normalized growth (S. cerevisiae deletion strains, locus YOR136W, strain idh2, hits give low values) of 0.965 and a normalized growth (S. cerevisiae deletion strains, locus YOR144C, strain elg1, hits give low values) of 0.986. For the same compound, the normalized growth (S. cerevisiae deletion strains, locus YOR184W, strain ser1, hits give low values) was 0.895, the normalized growth (S. cerevisiae deletion strains, locus YOR265W, strain rbl2, hits give low values) was 0.978 and the normalized growth (S. cerevisiae deletion strains, locus YOR270C, strain vph1, hits give low values) was 0.924. For the same compound, the normalized growth (S. cerevisiae deletion strains, locus YOR290C, strain snf2, hits give low values) was 0.89, the normalized growth (S. cerevisiae deletion strains, locus YOR316C, strain cot1, hits give low values) was 0.982 and the normalized growth (S. cerevisiae deletion strains, locus YPL051W, strain arl3, hits give low values) was 0.985. For the same compound, the normalized growth (S. cerevisiae deletion strains, locus YPL055C, strain LGE1, hits give low values) was 0.972, the normalized growth (S. cerevisiae deletion strains, locus YPL078C, strain atp4, hits give low values) was 0.967 and the normalized growth (S. cerevisiae deletion strains, locus YPL106C, strain sse1, hits give low values) was 0.931. The normalized growth (S. cerevisiae deletion strains, locus YPL240C, strain hsp82, hits give low values) was 0.978, the normalized growth (S. cerevisiae deletion strains, locus YPL241C, strain CIN2, hits give low values) was 0.986 and the normalized growth (S. cerevisiae deletion strains, locus YPR119W, strain clb2, hits give low values) was 0.969. It also gave a normalized growth (S. cerevisiae deletion strains, locus YPR141C, strain kar3, hits give low values) of 0.975, a normalized growth (S. cerevisiae deletion strains, locus YPR163C, strain tif3, hits give low values) of 0.965 and a normalized growth (S. cerevisiae deletion strains, locus YPR167C, strain met16, hits give low values) of 0.986. The normalized growth (S. cerevisiae deletion strains, strain wtn01, hits give low values) was 0.972 and the normalized growth (S. cerevisiae strains, strain wild type, hits give low values) was 0.976.
